# In PubChem BioAssay:
# Values joined by “and” are separate entries in the source; they are usually repeats but may differ in a detail not shown here. Identical values can stand only once. Active and inactive are the calls of the source.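 Rule for the calls: active = compounds whose cell count with miR-34 switched on is under 0.7 times the count with it off; inactive = the rest.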
# Test: sensitizers of A549 cells to miR-34 induction, primary screen, imaging, A549 dox-inducible miR-34, nuclei and caspase counts (AID 1347080); note: test concentration not given here
# Conditions: A549 miR-34 inducible, Hoechst nuclei count, 48 h; stronger effect = lower value; cell number ratio, induced over uninduced
row,Compound,fold change
1,OCCNc1ncnc2oc(-c3ccccc3)c(-c3ccccc3)c12,0.989 (inactive)
2,Cc1nonc1CN(C)c1ncnc2nc[nH]c12,0.907 (inactive)
3,COc1ccc(CCNCC(O)COc2cccc(C)c2)cc1OC (centres undefined),0.915 (inactive)
4,CCc1cc(CN2CCN(C)C(CCO)C2)on1 (centres undefined),0.907 (inactive)
5,CCn1ccnc1CN(C)C(=O)c1cc(-c2cnc(N)nc2)nc2cc(C)ccc12,0.962 (inactive)
6,CN(C)CCC=C1c2ccccc2COc2ccc(CC(=O)O)cc21,0.912 (inactive) and 0.919 (inactive)
7,CC(=O)Nc1cccc(-c2nn(CC(=O)Nc3cnn(C)n3)c3ccccc23)c1,0.885 (inactive)
8,Cc1nsc(NC(=O)N(C)Cc2cn[nH]c2-c2ccc(F)cc2)n1,0.916 (inactive)
9,O=C(O)c1ccc(O)cc1O,0.891 (inactive)
10,COc1ccc(OC)c2c1c(C)cc(=O)n2C,0.823 (inactive)
11,CCc1nc(NC(=O)NC(c2ccccc2)c2ccco2)nn1C (centres undefined),0.878 (inactive)
12,Nc1nc(Nc2cccc(Cl)c2)sc1C(=O)c1ccc(F)cc1,0.868 (inactive)
13,NC1=NC(=O)C(=Cc2ccc(-c3ccc(C(=O)O)cc3)o2)S1,0.91 (inactive)
14,CN1CC2c3ccccc3Oc3ccc(Cl)cc3C2C1 (centres undefined),0.788 (inactive)
15,O=c1ccn2c(n1)OC1C(O)C(CO)OC12 (centres undefined),0.869 (inactive)
16,CCCn1ncc(NC(=O)Cn2cc(C)c(-c3cccc(Cl)c3)n2)n1,0.851 (inactive)
17,COc1ccccc1C(=O)N1CCC(n2cc(-c3ccccn3)nn2)CC1,0.917 (inactive)
18,NC(=O)NC(CCC(=O)O)C(=O)O (centres undefined),0.857 (inactive)
19,CCn1ncc(NC(=O)Cn2cc(-c3ncnc4ccsc34)cn2)n1,0.848 (inactive)
20,CN(CCc1ccccn1)C(=O)c1ccc2sc(N)nc2c1,0.88 (inactive)
21,COc1ccc(C=CC(=O)O)cc1O,0.917 (inactive)
22,Cc1cc(=O)oc2cc(OC3OC(CO)C(O)C(O)C3O)ccc12 (centres undefined),0.875 (inactive)
23,CCn1ccnc1CN(C)C(=O)c1cc(-c2cnc(N)nc2)nc2c(C)cccc12,0.899 (inactive)
24,CC(C)C(NC(=O)Cc1c[nH]c2ccccc12)C(=O)O (centres undefined),0.857 (inactive)

# Same assay, conditions: A549 miR-34 inducible, Hoechst nuclei count, 48 h; measured here: relative caspase fold change +Dox/-Dox
row,Compound,fold change
1,COc1ccc2[nH]cc(CCC(=O)O)c2c1,0.282
2,COc1ccc(N2CCN(c3ncnc4sccc34)C(C)C2=O)cc1 (centres undefined),1.18
3,O=C(Cn1nnc(-c2ccccc2)n1)Nc1ccnn1Cc1ccccc1,1.22
4,Cc1sc2ncnc(-c3cccc4cccnc34)c2c1C,1.66
5,Cc1nsc(NC(=O)N2CCC(C(O)CC(C)C)CC2)n1 (centres undefined),2.21
6,O=C(O)Cc1ccc(O)c([N+](=O)[O-])c1,0.986
7,Cc1cc(C(=O)N2CCc3[nH]nc(COc4ccccc4)c3C2)c(C)o1,1.21
8,CCN(Cc1nccn1C)C(=O)c1cc(-c2cnc(C)nc2)nc2cc(F)ccc12,1.32
9,OC(CNCC(O)C1CCc2cc(F)ccc2O1)C1CCc2cc(F)ccc2O1 (centres undefined),0.335
10,CN1CCN(Cc2ccc3nonc3c2)CC1CCO (centres undefined),1.09
11,CN1CCN(Cc2cccc(-n3cccn3)c2)CC1CCO (centres undefined),3.04
12,CC(O)Cc1cn(C2CCN(c3ncnc4nc[nH]c34)CC2)nn1 (centres undefined),0.915
13,COc1ccc(-c2oc3c(CC=C(C)C)c(OC4OC(CO)C(O)C(O)C4O)cc(O)c3c(=O)c2OC2OC(C)C(O)C(O)C2O)cc1 (centres undefined),1.15 and 1.26
14,COc1cccc2ncn(Cc3nc4ccccc4o3)c(=O)c12,1.68
15,COc1cc(N(C)CC2COc3ccccc3O2)nc(N)n1 (centres undefined),2.02
16,COc1cc(Cn2cnc3nccnc3c2=O)cc(OC)c1,2.53
17,OCCNc1ncnc2oc(-c3ccccc3)c(-c3ccccc3)c12,0.446
18,Cc1nonc1CN(C)c1ncnc2nc[nH]c12,0.714
19,COc1ccc(CCNCC(O)COc2cccc(C)c2)cc1OC (centres undefined),0.555
20,CCc1cc(CN2CCN(C)C(CCO)C2)on1 (centres undefined),1.26

row,Compound,fold change
1,CCn1ccnc1CN(C)C(=O)c1cc(-c2cnc(N)nc2)nc2cc(C)ccc12,1.43
2,CN(C)CCC=C1c2ccccc2COc2ccc(CC(=O)O)cc21,1.41 and 0.942
3,CC(=O)Nc1cccc(-c2nn(CC(=O)Nc3cnn(C)n3)c3ccccc23)c1,1.89
4,Cc1nsc(NC(=O)N(C)Cc2cn[nH]c2-c2ccc(F)cc2)n1,0.879
5,O=C(O)c1ccc(O)cc1O,0.246
6,COc1ccc(OC)c2c1c(C)cc(=O)n2C,0.693
7,CCc1nc(NC(=O)NC(c2ccccc2)c2ccco2)nn1C (centres undefined),0.916
8,Nc1nc(Nc2cccc(Cl)c2)sc1C(=O)c1ccc(F)cc1,0.635
9,NC1=NC(=O)C(=Cc2ccc(-c3ccc(C(=O)O)cc3)o2)S1,0.479
10,CN1CC2c3ccccc3Oc3ccc(Cl)cc3C2C1 (centres undefined),0.355
11,O=c1ccn2c(n1)OC1C(O)C(CO)OC12 (centres undefined),0.596
12,CCCn1ncc(NC(=O)Cn2cc(C)c(-c3cccc(Cl)c3)n2)n1,1.04
13,COc1ccccc1C(=O)N1CCC(n2cc(-c3ccccn3)nn2)CC1,1.29
14,NC(=O)NC(CCC(=O)O)C(=O)O (centres undefined),0.229
15,CCn1ncc(NC(=O)Cn2cc(-c3ncnc4ccsc34)cn2)n1,1.75
16,CN(CCc1ccccn1)C(=O)c1ccc2sc(N)nc2c1,0.927
17,COc1ccc(C=CC(=O)O)cc1O,0.34
18,Cc1cc(=O)oc2cc(OC3OC(CO)C(O)C(O)C3O)ccc12 (centres undefined),0.68
19,CCn1ccnc1CN(C)C(=O)c1cc(-c2cnc(N)nc2)nc2c(C)cccc12,1.48
20,CC(C)C(NC(=O)Cc1c[nH]c2ccccc12)C(=O)O (centres undefined),0.806
